# Hits are enriched below; roughly 2.5% of the tested compounds scored in any of these assays.
# Pol iota inh – blocks human DNA polymerase iota activity | Q9UNA4 | Pol iota fluorescent replication assay, 10 min | Potency, µM (doses to about 115 µM), for the others: at the top dose activity, negative = inhibition, usual class: inhibitors | 390,000 tested, 1% active
# Target sequence (Q9UNA4 whole entry, looked up): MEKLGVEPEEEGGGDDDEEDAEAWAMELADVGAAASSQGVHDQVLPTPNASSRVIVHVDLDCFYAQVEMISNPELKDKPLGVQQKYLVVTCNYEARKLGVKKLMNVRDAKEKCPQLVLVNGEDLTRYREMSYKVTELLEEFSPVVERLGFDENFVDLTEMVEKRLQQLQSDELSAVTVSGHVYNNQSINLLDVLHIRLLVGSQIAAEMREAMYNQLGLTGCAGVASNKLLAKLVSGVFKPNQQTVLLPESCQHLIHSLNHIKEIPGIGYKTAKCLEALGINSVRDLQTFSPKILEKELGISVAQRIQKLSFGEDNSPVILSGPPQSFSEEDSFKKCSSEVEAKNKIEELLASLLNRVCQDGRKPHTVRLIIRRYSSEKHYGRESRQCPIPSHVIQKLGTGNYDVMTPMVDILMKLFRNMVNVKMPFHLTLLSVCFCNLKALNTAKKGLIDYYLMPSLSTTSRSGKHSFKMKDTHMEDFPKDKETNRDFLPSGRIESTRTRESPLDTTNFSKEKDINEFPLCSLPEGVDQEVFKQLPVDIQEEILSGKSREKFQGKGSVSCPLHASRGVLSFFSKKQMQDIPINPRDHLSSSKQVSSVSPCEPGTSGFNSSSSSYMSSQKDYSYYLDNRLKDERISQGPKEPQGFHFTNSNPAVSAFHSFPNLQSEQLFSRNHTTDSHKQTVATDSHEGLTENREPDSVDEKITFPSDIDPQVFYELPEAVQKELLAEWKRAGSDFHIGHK
#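 Fluorescent replication assay read twice, at 0 min and 10 min after adding 50 nM (final) substrate. Enzyme (10 nM) and compounds were first incubated 15 min at room temperature; enzyme-free buffer wells were negative controls.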
# L3MBTL1 block – L3MBTL1 (human) inhibition; 230,000 tested, 0.66% active; AlphaScreen L3MBTL1–H3K9me1 peptide binding; Potency, µM (titrated, usually from 57.1 µM), without a hit: top-dose activity, negative = inhibition, usual class: inhibitors; Q9Y468; also: % is scaled to controls: 0 for no effect and ±100 for the full control effect; nearly all actives have a fitted effect of over 60% in size
#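 L3MBTL1 (50 nM) pre-complexed 30 min with biotinylated H3(1-15)K9me1 peptide (75 nM), then compounds added for 30 min at room temperature; AlphaScreen streptavidin donor/nickel chelate acceptor beads (10 ug/mL final) read after 30 min dark incubation.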
# Pol beta inh – blocks human DNA polymerase beta activity; P06746; Pol beta primer extension/strand displacement, fluorescence kinetic; Potency, µM (doses to about 114 µM), inactives show at the highest dose activity change, negative = inhibition, most hits filed as inhibitors; 340,000 tested, 1.3% active; also: % is scaled to controls: 0 for no effect and ±100 for the full control effect
#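 Reaction started by 50 nM substrate onto compound-treated Pol beta (10 nM, 15 min preincubation, room temperature); plates read at 0 min and 10 min. Normalized concentration-effect data fitted by four-parameter Hill equation.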
# APEX1 inh – APE1 (human) endonuclease inhibition | recombinant APE1, TAMRA/BHQ-2 abasic DNA cleavage fluorescence | 350,000 tested, 0.35% active | Potency, µM (doses to about 65.8 µM), for inactives: top-dose activity change, negative = inhibition, actives largely listed as inhibitors | P27695;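 also: plate controls were vehicle for no effect and reference inhibitor for full effect; nearly all actives have a fitted effect of over 55% in size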
#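 Measures dequenching upon AP-site incision of a 5'-TAMRA/3'-BHQ-2 THF-containing duplex, 50 nM; human APE1 0.75 nM after 15 min room-temperature exposure to compound; kinetic three-point read at one-minute spacing.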
# POLH inh – inhibitors of human DNA polymerase eta; Q9Y253; recombinant Pol eta, fluorescent DNA replication assay; Potency, µM (doses to about 114 µM), for the others: at the top dose activity change, negative = inhibition, actives largely listed as inhibitors; 390,000 tested, 1.2% active; also: % is scaled to controls: 0 for no effect and ±100 for the full control effect
#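 Pol eta at 10 nM preincubated with compounds 15 min at room temperature; reaction started with fluorescent substrate (50 nM final) and read kinetically at 0 and 10 min.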
# POLK inh – inhibitors of human DNA polymerase kappa; Q9UBT6; purified Pol kappa, fluorescent DNA synthesis assay, 10 min; Potency, µM (titrated, usually from 107 µM), without a hit: at the highest dose activity, negative = inhibition, hits mostly inhibitors; 400,000 tested, 0.53% active; AID 588579; also: % is scaled to controls: 0 for no effect and ±100 for the full control effect
#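 Enzyme at 10 nM met test compounds for 15 min at room temperature. Substrate addition (50 nM final) began the reaction, which was monitored by fluorescence at 0 and 10 min.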
# * = called active by the depositor; ? = inconclusive; . = no result given; [ ] = remark or other dose. Calls follow the shape of the dose curve; as a rule, active = well fitted curve in the direction sought with a large enough effect; inconclusive = small, poorly fitted or top-dose-only effect, or another doubt; inactive = no such curve, though single readings can be large; an effect the other way counts as inactive or inconclusive. Potency is read from the fitted curve at half-maximal effect.
SMILES,Pol iota inh,L3MBTL1 block,Pol beta inh,APEX1 inh,POLH inh,POLK inh
O=c1cc(CSc2nnnn2-c2ccccc2)nc2scc(-c3ccccc3)n12,?,-27%,25µM*,20%,-14%,?
O=S(=O)(c1ccc(Oc2ccc(-c3nnco3)cc2)nc1)N1CCC(Cc2ccccc2)CC1,-6%,-2%[11.4 µM],?,-3%,45µM*,-15%
COc1cccc(NC(=O)CSc2nc(C3CC3)nc3ccccc23)c1,?,.,-2%,16%,40µM*,3%
O=C(O)/C(=C\c1ccccc1OC(F)F)c1ccc(-c2ccccc2)cc1,61%,.,56µM*,41%,-29%,-30%
Cc1oc2cc3oc(=O)c(CCC(=O)NCCC(=O)O)c(C)c3cc2c1C,3%,.,1%,13%,56µM*,-4%
CC(C)Oc1ccccc1/C=N/Nc1ccccc1[N+](=O)[O-],-2%,11µM*,-3%,-7%,-14%,-26%
O=C(C1=C(O)C(=O)N(Cc2ccco2)C1c1cccnc1)c1cc2ccccc2o1 (configuration not stated),?,.,7%,-1%,?,-23%
CC(=O)Oc1ccc2occ(-c3ccccc3)c2c1,-14%,11%,56µM*,2%,-10%,-10%
CC(=O)/C=C1\C(=O)N(C)c2ccccc21,.,.,.,.,.,-3%[60.1 µM]
COc1cc(C(=O)NS(=O)(=O)c2ccccc2C)ccc1Cc1cn(C)c2ccc(NC(=O)OC3CCCC3)cc12,.,.,56µM*,-4%,.,?
CC(C)=NOC[C@@H](C)[C@H](OCc1ccccc1)C(C)C,.,.,.,2%[12.4 µM],.,.
O=C(NN=Cc1cc(Cl)ccc1[N+](=O)[O-])c1ccco1,10%,.,.,.,-5%,-3%
Cc1c(N)cc(S(=O)(=O)O)cc1NC(=O)c1cccc([N+](=O)[O-])c1,?,.,.,.,28µM*,-22%
COc1cc(-c2noc(-c3ccc(NCc4ccccc4)c([N+](=O)[O-])c3)n2)cc(OC)c1OC,-8%,.,45µM*,.,-16%,-15%
O=C(CSc1nnc(-c2cccc([S+](=O)([O-])N3CCCC3)c2)n1-c1ccccc1)Nc1cccc(F)c1,.,.,.,40%,.,.
COc1ccc(-c2nc3ccccc3s2)cc1NC(=O)c1cccc(F)c1,?,.,13µM*,.,-29%,-4%[60.1 µM]
Cc1ccc(/C=C(\CCC(=O)O)c2nc3ccccc3s2)cc1[N+](=O)[O-],4%,0%,3%,2%,-11%,-15%
CCC1=NN2C(=N)/C(=C\c3cccn3-c3c(C)cccc3C)C(=O)N=C2S1,-5%,-15%,2%,-6%,-10%,-6%[60.1 µM]
Cc1ccc(CCNS(=O)(=O)c2cc3c(cc2C)n(C)c(=O)c(=O)n3C)cc1,-1%,1%,?,18%,-8%,7%
CC1CCN(S(=O)(=O)c2nnc(NC(=O)c3cccc(Br)c3)s2)CC1,-10%,.,1%,.,-1%,-8%
COC(=O)C1(Cc2ccc3c(c2)CCC3)Cc2ccc3c(c2C1=O)CCC3 (configuration not stated),-7%,.,.,.,-23%,-10%
Cc1ccc(OCC(=O)Nc2ccc(C(=O)OCc3cc(=O)n4c(C)csc4n3)cc2)cc1,-12%,.,15%,.,-21%,-3%[60.1 µM]
COc1cc(N)c2ncccc2c1Br,32µM*,.,.,.,-4%,-27%
Fc1ccc(-c2ccnc3nc(-n4cccc4)nn23)cc1,79µM*,-5%,?,16%,-18%,-3%
Cc1ccc(-c2cc3nccc(-c4cc([N+](=O)[O-])ccc4O)n3n2)cc1,-10%,.,-23%,.,1%,-13%
SMILES,Pol iota inh,L3MBTL1 block,Pol beta inh,APEX1 inh,POLH inh,POLK inh
COc1ccc(NC(=O)COC(=O)CN2C(=O)c3ccccc3C2=O)cc1,-12%,3%,.,11%,-8%,5%
CNc1ccc(Br)cc(C(=O)/C=C/c2cccc(Cl)c2Cl)c1=O,6.3µM*,?,14µM*,-4%,45µM*,45µM*
Cc1cccc(C(=O)Nc2cc(-c3ccccc3F)nn2-c2ccccc2)c1,-8%,.,-1%,.,-7%,-13%[60.1 µM]
COc1ccc(OCCOc2ccc(/C=C3\C(=N)N4N=C(C)SC4=NC3=O)cc2)cc1,44%,0%,.,9.5µM*,-11%,11%
O=C(Nc1nc2c(F)cccc2s1)c1ccc(S(=O)(=O)N2CCCc3ccccc32)cc1,38%,.,-10%,.,-16%,-7%[60.1 µM]
O=C(O)C1CCCCC1C(=O)Nc1nc(-c2ccc(Cl)s2)cs1 (configuration not stated),?,-2%,16µM*,-1%,45µM*,?
O=C1CC(C(=O)Nc2ccc(C(=O)O)cc2)C(c2ccccc2)O1 (configuration not stated),0%,0%,21%,?,-6%,-7%
N#CCC(=O)Nc1ccc(C(=O)OCC(=O)NC(=O)Nc2ccc3c(c2)OCCO3)cc1,?,-11%,.,48%,45µM*,-16%
CC(Oc1ccc2ccccc2c1)C(=O)NNC(=O)Nc1ccccc1F (configuration not stated),15%,.,?,12%,-3%,-18%
O=C(COC(=O)C1CCN(c2ccc(C(F)(F)F)cn2)CC1)NC1CCCCC1,65%,-1%,.,10%,-8%,4%
CCOc1ccc(S(=O)(=O)Nc2cc(NS(=O)(=O)c3ccc(OCC)cc3)cc(C(=O)O)c2)cc1,?,-78%,.,?,25µM*,79µM*
NC(=O)c1cc[n+](CC2=C(C(=O)O)N3C(=O)C(NC(=O)C(c4ccccc4)S(=O)(=O)[O-])C3SC2)cc1 (configuration not stated),.,.,.,-4%,.,?
Cc1ccc(C(=O)c2c(C)oc3c2C(=O)C(=O)c2ccccc2-3)cc1,-45%,?,-25%,-5%,45µM*,-4%
CC(C)(C)n1cnnc1Sc1ncccc1[N+](=O)[O-],-5%,.,-9%,-1%,-14%,2%
Cc1ccc(-c2cc(C(=O)N/N=C/c3ccc(Cl)cc3)n[nH]2)o1,?,.,25µM*,64%,?,-4%
C/C(CC(=O)Nc1ccc(Cl)c(C(F)(F)F)c1)=N\NC(=O)c1cc2ccccc2cc1O,89µM*,-9%,-14%,2%,-8%,?
COCCCNC1=C(Cl)C(=O)c2ccccc2C1=O,-8%,-16%,-20%,-6%,-3%,-7%
CC(C)Oc1ccc(C(=O)N/N=C/c2ccc(-c3ccc(S(=O)(=O)Nc4ncccn4)cc3)o2)cc1,?,.,1%,13%,2.8µM*,45µM*
COC(=O)c1ccc(NC(=O)c2nc(SCc3ccccc3F)ncc2Cl)cc1,54%,.,.,.,.,-2%
N#Cc1c(N)sc(=S)c2c1CCCCC2,?,?,13µM*,?,13µM*,28µM*

# Source: PubChem BioAssay (National Center for Advancing Translational Sciences (NCATS))
